This is an account of results in PubChem BioAssay (Tox21).

A short description of assay [1]: qHTS assay to identify small molecule agonists of the estrogen receptor alpha (ER-alpha) signaling pathway in the presence of an antagonist - cell viability counter screen (AID 1259386). For activity change, negative = cytotoxicity: series mostly up to about 92 µM.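 Note: cells exposed to compounds for 22 h at 37 °C before the viability read; nearly all actives have a fitted effect of over 30% in size.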 Note: potency is the fitted concentration of half-maximal effect. In a few lines: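 Viability counter screen using VM7Luc4E2 (full-length ER-alpha, four ERE-luciferase). The cells were treated with compounds alongside ICI-182,780 10.0nM for 22hr, and live-cell protease fluorescence was quantified with CellTiter-Fluor.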

Assay [2] can be described thus: qHTS assay to identify small molecule antagonists of the TGF-beta/Smad signaling pathway - cell viability counter screen (AID 1346824). Note: nearly all actives have a fitted effect of over 50% in size. In a few lines:
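SBE-bla HEK 293T cells were plated overnight at 37 C, then given compounds in DMSO plus TGF-beta1 (added as 0.25 ng/mL solution) for 5 hr. After the bla read, CellTiter-Glo was added to the same wells and luminescence read after 30 min at room temperature.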
In general terms: qHTS replaces the single test concentration by a dilution series.

Assay [3] in a line: qHTS assay to identify small molecule agonists of the TGF-beta/Smad signaling pathway - cell viability counter screen (AID 1346829). Note: top concentration of the series differs between compounds; nearly all actives have a fitted effect of over 45% in size. In a few lines: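 Same-well cytotoxicity: CellTiter-Glo added after the 2 hr room-temperature beta-lactamase substrate step, luminescence measured 30 min later; cells had 5 hr of compound at 37 C.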
The nature of assay [4]: qHTS assay to identify small molecule agonists of the TGF-beta/Smad signaling pathway (AID 1346859; active = well fitted activation curve with a large enough effect in the signal ratio in the repeat runs, not every such curve was filed as active; the % refers to the signal ratio; note: series mostly up to about 77 µM). In a few lines:
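Beta-lactamase reporter activity downstream of Smad binding elements was measured in stably transfected HEK 293T cells; compounds were incubated for 5 hr, substrate for 2 hr at room temperature.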

Assay [5] concerns the target Thyrotropin-releasing hormone receptor (Homo sapiens) (UniProt P34981). Put plainly: qHTS assay to identify small molecule antagonists of the thyrotropin-releasing hormone receptor (TRHR) signaling pathway (AID 1346877; active = well fitted inhibition curve with a large enough effect in the repeat runs, not every such curve was filed as active; note: series mostly up to about 51 µM). In a few lines:
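Following an 18 h incubation at 37 °C and a 2 h calcium dye load, TRHR-HEK293 cells were exposed to compound (5 min, room temperature) and challenged with TRH, 1 nM final.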

Assay [6] shares this target. Put plainly: qHTS assay to identify small molecule agonists of the thyrotropin-releasing hormone receptor (TRHR) signaling pathway (AID 1346891; calls by dose curve;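 note: HEK293 cells expressing TRHR with calcium dye readout; series mostly up to about 58 µM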). In a few lines:
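Overnight-plated (18 h, 37 °C, 5% CO2) TRHR-Hek293 cells; 2 h calcium dye at 37 °C; compound in DMSO; 3-min kinetic fluorescence read.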

Assay [7] addresses Progesterone receptor (Homo sapiens) (UniProt P06401). Put plainly: qHTS assay to identify small molecule agonists of the progesterone receptor (PR) signaling pathway (AID 1346784; calls by dose curve; note: nearly all actives have a fitted effect of over 30% in size; note: potency is the fitted concentration of half-maximal effect). In a few lines:
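Seed PR-UAS-bla HEK 293T cells (2% charcoal-stripped FBS), incubate 6 hr at 37C; add compounds in DMSO, 16 hr at 37C; add LiveBLAzer B/G substrate, 2 hr RT; read fluorescence intensity.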

Assay [8] shares this target. Nature of the assay: qHTS assay to identify small molecule antagonists of the progesterone receptor (PR) signaling pathway (AID 1346795; active = well fitted inhibition curve with a large enough effect in the signal ratio in the repeat runs, not every such curve was filed as active; the % refers to the signal ratio). In a few lines: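 Screening used a GripTite HEK293T line with PR-responsive UAS-beta-lactamase. Cells were challenged with compound in the presence of 1 nM R5020 final for 16 hr at 37C; B/G FRET substrate, 2 hr room temperature, fluorescence.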

A short description of assay [9]: qHTS assay to identify small molecule antagonists of the progesterone receptor (PR) signaling pathway - cell viability counter screen (AID 1346798). For activity change, negative = cytotoxicity: series mostly up to about 92 µM. Note: nearly all actives have a fitted effect of over 50% in size. Note: potency is the fitted concentration of half-maximal effect. In a few lines: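 Measures cytotoxicity in parallel with the PR antagonist reporter read: HEK293T PR-UAS-bla cells get compound and R5020 for 16 hr, and remaining viable cells are quantified by CellTiter-Glo luminescence.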

Assay [10] can be described thus: qHTS assay to identify small molecule agonists of the progesterone receptor (PR) signaling pathway - cell viability counter screen (AID 1346799; calls by dose curve; note: nearly all actives have a fitted effect of over 45% in size; note: potency is the fitted concentration of half-maximal effect). In a few lines: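 Using the same plates as the PR reporter screen, HEK293T PR-UAS-bla cells received compounds for 16 hr at 37C and were then lysed with CellTiter-Glo; luminescence was read 30 min later at room temperature.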

Unmarked numbers belong to inactive results. Inconclusive results are not listed. The source made the active and inactive calls. Unless noted, calls come from the whole dose curve; as a rule, active = well fitted curve in the direction sought with a large enough effect in the repeat runs; inconclusive = weak or mixed curves; inactive = no such curve, though single readings can be large; an effect the other way counts as inactive or inconclusive.
% is set by controls: 0 for no effect and ±100 for the full control effect.

Sequence of Progesterone receptor (Homo sapiens) (P06401 whole entry, looked up): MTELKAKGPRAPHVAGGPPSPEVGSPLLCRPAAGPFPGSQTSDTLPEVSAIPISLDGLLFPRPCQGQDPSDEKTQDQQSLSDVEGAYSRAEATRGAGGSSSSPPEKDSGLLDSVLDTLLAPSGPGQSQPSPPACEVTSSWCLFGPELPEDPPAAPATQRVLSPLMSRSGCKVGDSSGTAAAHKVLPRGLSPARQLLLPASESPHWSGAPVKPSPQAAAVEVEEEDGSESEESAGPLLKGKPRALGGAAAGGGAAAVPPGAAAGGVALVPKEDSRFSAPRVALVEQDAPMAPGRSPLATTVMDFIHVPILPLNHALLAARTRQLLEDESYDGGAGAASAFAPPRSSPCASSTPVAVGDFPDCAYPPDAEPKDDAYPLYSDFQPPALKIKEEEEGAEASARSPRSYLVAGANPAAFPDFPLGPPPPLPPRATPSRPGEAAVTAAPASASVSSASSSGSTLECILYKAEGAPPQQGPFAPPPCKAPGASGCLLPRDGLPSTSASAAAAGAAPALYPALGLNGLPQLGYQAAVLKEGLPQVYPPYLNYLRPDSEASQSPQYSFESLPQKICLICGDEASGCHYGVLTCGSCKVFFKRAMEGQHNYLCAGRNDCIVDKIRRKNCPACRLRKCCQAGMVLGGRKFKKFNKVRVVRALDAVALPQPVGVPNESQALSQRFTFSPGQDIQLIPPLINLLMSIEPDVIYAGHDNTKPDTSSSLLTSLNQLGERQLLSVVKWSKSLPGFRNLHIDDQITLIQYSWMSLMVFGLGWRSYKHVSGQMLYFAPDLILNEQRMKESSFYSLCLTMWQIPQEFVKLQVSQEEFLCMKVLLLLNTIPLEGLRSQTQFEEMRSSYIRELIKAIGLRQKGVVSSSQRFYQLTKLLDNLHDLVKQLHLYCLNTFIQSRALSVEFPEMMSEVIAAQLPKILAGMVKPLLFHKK
Sequence of Thyrotropin-releasing hormone receptor (Homo sapiens) (P34981 whole entry, looked up): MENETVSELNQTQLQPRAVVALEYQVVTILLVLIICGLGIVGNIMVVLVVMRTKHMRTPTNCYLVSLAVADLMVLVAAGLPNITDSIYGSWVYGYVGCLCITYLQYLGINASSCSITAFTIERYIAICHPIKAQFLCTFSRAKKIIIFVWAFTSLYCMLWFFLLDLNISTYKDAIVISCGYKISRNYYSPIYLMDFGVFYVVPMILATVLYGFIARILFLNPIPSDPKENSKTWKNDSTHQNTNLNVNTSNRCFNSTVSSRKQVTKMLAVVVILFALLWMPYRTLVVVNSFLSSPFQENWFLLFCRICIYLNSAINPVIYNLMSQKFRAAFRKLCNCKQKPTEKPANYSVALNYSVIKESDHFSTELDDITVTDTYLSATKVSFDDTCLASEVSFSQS

For the molecule `O=Cc1ccc(Cl)c([N+](=O)[O-])c1`, the Potency result in assay [1] is “inactive”. In addition, the result in [2], in assay [3], in assay [4], in assay [5] and in assay [6] was inactive.

In the case of `CC(=O)Oc1cccc2c1C(=O)c1c(OC(C)=O)cc(C(=O)O)cc1C2=O`, the Potency in assay [1] is 29.8 µM (active). Moreover, the molecule was called inactive in [2], in assay [3], in [5] and in [6].

For `O=C(NC1CCN(CCc2c[nH]c3ccccc23)CC1)c1ccccc1`, the Potency entry in [7], in assay [8], in assay [9] and in assay [10] was “inactive” each time. Besides, the molecule was classed as inactive in [2], in assay [3], in assay [4], in assay [5] and in assay [6].

For the molecule `Oc1ccc(CCNCCCCCCNCCc2ccccc2)cc1O`, the Potency result in assay [7], in assay [8], in assay [9] and in assay [10] was “inactive” each time. The call in [3], in [4], in assay [5] and in assay [6] was inactive.

`Cc1c(Nc2ncccc2C(=O)O)cccc1C(F)(F)F`: the Potency entry in assay [1] and in [8] was “inactive” throughout. For the same molecule, the outcome in [2], in [3], in assay [4], in [5] and in assay [6] was inactive.

On to `CC(C)C[C@H](NC(=O)[C@H](Cc1ccccc1)NC(=O)c1cnccn1)B(O)O`, for which the Potency in [1] was 0.841 µM (active). In addition, the Potency entry in assay [9] and in assay [10] was “inactive” in each case. In addition, the molecule was classed as inactive in [2], in [3], in assay [4], in [5] and in assay [6].

`O=C(Nc1ccccc1)c1cc([N+](=O)[O-])ccc1Cl`: the Potency result in [1] and in assay [9] was “inactive” each time. Moreover, the molecule was called inactive in [3], in [5] and in assay [6].

Regarding `Cc1ccc(NC(=O)c2ccc(CN3CCN(C)CC3)cc2)cc1Nc1nccc(-c2cccnc2)n1`, in assay [9], the Potency result was “inactive”. Besides, in assay [3], the result was inactive.

`OCC(O)c1ccccc1` (stereo not drawn): the Potency entry in assay [1] is “inactive”. For the same molecule, the Potency in assay [9] is 19.3 µM (active). Moreover, the molecule was called inactive in assay [3], in assay [4], in assay [5] and in assay [6].

On to `NCCOCCOCCN`, for which, in [1], the Potency result was “inactive”. Besides, the molecule was classed as inactive in assay [2], in [3], in assay [4], in assay [5] and in assay [6].

Turning to `CCN(CC)CC(=O)OCC(=O)[C@@]1(O)CC[C@H]2[C@@H]3CCC4=CC(=O)CC[C@]4(C)[C@H]3[C@@H](O)C[C@@]21C`, the Potency entry in [1] and in assay [9] was “inactive” each time. The molecule was classed as inactive in assay [2], in [3], in assay [4], in [5] and in assay [6].

On to `CC(C)NC(=O)c1ccccc1N`, for which the Potency entry in assay [1] and in [9] was “inactive” in each case. Moreover, the molecule was called inactive in assay [2], in [3], in assay [4], in [5] and in assay [6].

In the case of `CCCCCCCCOCCCN`, the Potency result in [8] and in [9] was “inactive” each time. Moreover, the outcome in assay [2], in assay [3], in assay [4], in [5] and in assay [6] was inactive.

Take `Cc1cc(C)n(CO)n1`: the Potency result in [1] and in [10] was “inactive” each time. For the same molecule, the molecule was called inactive in assay [4], in [5] and in assay [6].

For `C[C@]12CCC(=O)C=C1[C@@H]1C[C@@H]1[C@H]1[C@@H]3[C@@H]4C[C@@H]4[C@@]4(CCC(=O)O4)[C@@]3(C)CC[C@@H]12`, the Potency entry in [1] and in assay [9] was “inactive” in each case. Moreover, the molecule was classed as inactive in [2], in assay [3], in assay [5] and in assay [6].

Take `Cc1cccc(C)c1NC(=O)CN1CCCC1`: the Potency entry in assay [1], in [9] and in assay [10] was “inactive” each time. Besides, the molecule was classed as inactive in [2], in assay [3] and in assay [4].

As to `CO[C@@H]1[C@@H](O[C@@H]2O[C@H](C)[C@@H](O[C@H]3C[C@@](C)(O)[C@@H](O)[C@H](C)O3)[C@H](N(C)C)[C@H]2O)[C@@H](CC=O)C[C@@H](C)[C@@H](O[C@@H]2CC[C@H](N(C)C)[C@@H](C)O2)/C=C/C=C/C[C@@H](C)OC(=O)C[C@H]1OC(C)=O`, the Potency result in assay [1] and in [9] was “inactive” each time. For the same molecule, the call in assay [2], in [3], in assay [4], in [5] and in assay [6] was inactive.

In the case of `COc1ccc(/C=C/S(=O)(=O)NC(=O)c2ccc(C)cc2Cl)cc1`, the Potency entry in [7] is “inactive”. Further, the molecule was classed as inactive in assay [3], in assay [4], in assay [5] and in assay [6].

Consider `O=c1[nH][nH]c2ccccc12`, for which the Potency entry in assay [1] and in assay [9] was “inactive” in each case. The outcome in [2], in assay [3], in [4], in [5] and in [6] was inactive.

Regarding `CC(=O)c1ccc(Cl)c(Cl)c1Cl`, the Potency result in [1], in assay [9] and in [10] was “inactive” throughout. Besides, the result in [2], in [3], in [4], in [5] and in assay [6] was inactive.

With `CC(C)CCCCCCCOC(=O)c1ccc(C(=O)OCCCCCCCC(C)C)c(C(=O)OCCCCCCCC(C)C)c1`, in [1], the Potency entry was “inactive”. For the same molecule, in assay [10], the Potency was 42.6 µM (active). Also, the molecule was called inactive in assay [2], in [3] and in assay [4].

For the molecule `CCOc1ccc(NC(C)=O)cc1N`, the Potency result in [1] and in [10] was “inactive” in each case. In addition, the outcome in [2], in assay [3] and in assay [4] was inactive.

In the case of `CC(=O)OCC(=O)[C@@]1(O)CC[C@H]2[C@@H]3CCC4=CC(=O)C=C[C@]4(C)[C@@]3(F)[C@@H](O)C[C@@]21C`, the Potency entry in assay [1] was “inactive”. The molecule was called inactive in assay [2], in [3], in [4], in assay [5] and in assay [6].

For `CC(C)CC(C)(C)C`, the Potency result in assay [1] and in assay [9] was “inactive” throughout. Besides, the Potency in assay [10] is 31.8 µM (active). For the same molecule, the outcome in assay [2], in assay [3], in [4], in [5] and in [6] was inactive.

`CC1=CC(=C(c2ccc(N)cc2)c2ccc(N)cc2)C=CC1=N`: the Potency in [7] is 0.39 µM (active). In assay [8], the activity change, negative = inhibition was 5.6% [at 8.39 µM]. For the same molecule, the values for the activity change, negative = cytotoxicity in assay [9], in assay [10] and in [3] were 5.81% [at 8.39 µM], 0% [at 8.39 µM] and 4.82% [at 6.97 µM], respectively. In addition, the viability change, negative = cytotoxic in assay [2] is 12% [at 6.97 µM]. For the same molecule, the activation in assay [4] is 8.28% [at 6.97 µM].

On to `O=C(OCCN1CCOCC1)c1cccnc1Nc1cccc(C(F)(F)F)c1`, for which the Potency result in [1] and in assay [9] was “inactive” in each case. In addition, the call in [2], in assay [3], in assay [4], in assay [5] and in [6] was inactive.

On to `C/C(=C\C(C)CC(C)CC(C)C)C1CC(=O)OC1=O` (stereo not drawn), for which the Potency result in assay [1] was “inactive”. Also, the result in assay [2], in assay [3], in [4], in assay [5] and in [6] was inactive.

In the case of `CCn1nc(Cc2ccccc2)cc1C1CCN(C[C@H]2C[C@H](N(C)[C@@H](C(=O)O)C(C)C)C[C@@H]2c2cccc(F)c2)CC1`, the Potency entry in assay [1], in assay [9] and in [10] was “inactive” throughout. For the same molecule, the outcome in assay [3], in assay [5] and in assay [6] was inactive.

In the case of `c1ccc(-c2ccc(-c3ccccc3)cc2)cc1`, the activity change, negative = cytotoxicity in assay [1] was 0.383% [at 19 µM]; in assay [9], 3.71% [at 18.9 µM]; in assay [10], 0% [at 19 µM]; in assay [3] it was -3.25% [at 15.8 µM]. Further, in [2], the viability change, negative = cytotoxic was -15.2% [at 15.8 µM]. The activation was 0.211% [at 15.8 µM] in assay [4] and 0.249% [at 11.8 µM] in [6]. In assay [5], the activity, negative = inhibition is -0.349% [at 10.5 µM].

Regarding `CC(C)(Cc1c[nH]c2ccccc12)NCC(O)COc1ccccc1C#N` (stereo not drawn), the Potency result in assay [1] and in [8] was “inactive” throughout. The call in assay [3], in assay [4], in assay [5] and in [6] was inactive.

On to `O=C1c2ccccc2C(=O)C1c1ccc2cc(S(=O)(=O)O)cc(S(=O)(=O)O)c2n1`, for which the Potency in [1] was 26.3 µM (active); in assay [9], 20.9 µM (active); in assay [10], 18.6 µM (active). Also, the call in assay [2], in [3], in [4], in [5] and in assay [6] was inactive.

For the molecule `O=C(O)CCc1nc2ccccc2[nH]1`, the Potency entry in assay [7], in assay [8], in assay [9] and in assay [10] was “inactive” in each case. Further, the molecule was classed as inactive in [2], in assay [3], in [4], in assay [5] and in assay [6].
